Reference: PubChem BioAssay (NCATS)
Several values for one entry are separate records, joined by “and”; a condition that tells them apart may be missing. Identical values can stand only once. Results filed as inconclusive are left out. A call without a number means that no potency is given here. Activity calls are given as the source filed them. Unless noted, calls follow the shape of the dose curve; as a rule, active = well fitted curve in the direction sought with a large enough effect; inconclusive = small, poorly fitted or top-dose-only effect, or another doubt; inactive = no such curve, though single readings can be large; an effect the other way counts as inactive or inconclusive.

What was measured:
[1] = target: Calcium and integrin-binding protein 1 (Homo sapiens) (UniProt Q99828); test: Primary qHTS for Identification of Calcium Integrin Binding Protein 1 (CIB1) Competitor (AID 1508620);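 also: GST tagged CIB1 binding a fluorescein labelled alphaIIb integrin peptide tracer; top concentration of the series differs between compounds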
Chain of Calcium and integrin-binding protein 1 (Homo sapiens) (Q99828 whole entry, looked up): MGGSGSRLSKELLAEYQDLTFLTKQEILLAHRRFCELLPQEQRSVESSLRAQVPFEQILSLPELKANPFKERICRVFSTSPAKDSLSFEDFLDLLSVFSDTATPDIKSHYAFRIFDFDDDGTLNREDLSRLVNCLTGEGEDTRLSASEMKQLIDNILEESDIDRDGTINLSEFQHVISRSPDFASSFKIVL
Method in brief: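 Fluorescence polarization competition: GST-tagged CIB1 (1 uM final) preincubated with compound 15 min at room temperature, then FITC-labelled alphaIIb peptide (100 nM final) added. After 15 min at room temperature, polarization read at Ex 480/Em 540.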

[2] = target: Cytochrome P450 2D6 (Homo sapiens) (UniProt P10635); test: Cytochrome P450 family 2 subfamily D member 6 (CYP2D6) small molecule antagonists: luciferase biochemical (cell-free) qHTS assay (AID 1645840; active = well fitted curve in the direction sought with a large enough effect in the repeat runs; an effect the other way counts as inactive or inconclusive; also: nearly all actives have a fitted effect of over 55% in size; also: potency is read from the fitted curve at half-maximal effect)
Chain of Cytochrome P450 2D6 (Homo sapiens) (P10635 whole entry, looked up): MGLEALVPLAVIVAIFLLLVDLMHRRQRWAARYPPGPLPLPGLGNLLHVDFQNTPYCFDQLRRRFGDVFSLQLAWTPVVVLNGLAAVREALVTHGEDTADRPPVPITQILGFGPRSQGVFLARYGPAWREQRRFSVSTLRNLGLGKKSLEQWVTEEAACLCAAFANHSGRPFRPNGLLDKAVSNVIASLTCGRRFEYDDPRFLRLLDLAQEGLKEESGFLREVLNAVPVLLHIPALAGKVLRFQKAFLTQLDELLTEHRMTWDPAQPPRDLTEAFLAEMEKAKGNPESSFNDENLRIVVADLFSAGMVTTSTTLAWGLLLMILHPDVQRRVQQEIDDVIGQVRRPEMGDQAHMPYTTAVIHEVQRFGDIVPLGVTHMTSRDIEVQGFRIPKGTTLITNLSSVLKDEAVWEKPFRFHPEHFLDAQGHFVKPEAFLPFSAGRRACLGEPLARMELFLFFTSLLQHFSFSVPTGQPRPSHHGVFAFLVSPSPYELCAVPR
Method in brief: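 P450-Glo CYP2D6 system: proluciferin substrate converted by enzyme to luciferin, read by luminescence proportional to activity. Enzyme-substrate mix with compound 10 min at room temperature, then NADPH regeneration 1 h before detection reagent.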

[3] = target: Cytochrome P450 2C9 (Homo sapiens) (UniProt P11712); test: Cytochrome P450 family 2 subfamily C member 9 (CYP2C9) small molecule antagonists: luciferase biochemical (cell-free) qHTS assay (AID 1645842; active = well fitted curve in the direction sought with a large enough effect in the repeat runs; an effect the other way counts as inactive or inconclusive; also: nearly all actives have a fitted effect of over 55% in size; also: potency is read from the fitted curve at half-maximal effect)
Chain of Cytochrome P450 2C9 (Homo sapiens) (P11712 whole entry, looked up): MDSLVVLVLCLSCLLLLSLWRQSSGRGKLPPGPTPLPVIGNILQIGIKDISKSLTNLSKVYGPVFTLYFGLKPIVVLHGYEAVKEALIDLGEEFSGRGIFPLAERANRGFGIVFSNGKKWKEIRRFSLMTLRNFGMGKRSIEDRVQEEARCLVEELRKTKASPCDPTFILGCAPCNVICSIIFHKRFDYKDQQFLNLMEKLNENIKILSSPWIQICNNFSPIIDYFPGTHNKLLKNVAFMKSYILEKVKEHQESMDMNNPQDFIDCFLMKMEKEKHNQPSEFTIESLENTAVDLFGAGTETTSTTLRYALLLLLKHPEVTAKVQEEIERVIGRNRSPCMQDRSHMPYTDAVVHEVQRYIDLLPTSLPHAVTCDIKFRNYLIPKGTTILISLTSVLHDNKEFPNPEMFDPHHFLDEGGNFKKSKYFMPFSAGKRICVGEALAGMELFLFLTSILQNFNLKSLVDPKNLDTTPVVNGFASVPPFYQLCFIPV
Method in brief: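 P450-Glo CYP2C9 system: proluciferin substrate with enzyme in mix containing 0.4% BSA, 10 min at room temperature, then NADPH regeneration solution added and incubated 1 h at 37C. Detection reagent stopped reaction; luminescence read after 20 min as RLU.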

[4] = Primary qHTS for inhibitors of nuclear receptor binding SET domain protein 2 (NSD2) in an isogenic RCH-ACV NSD2 p.E1099K mutant (9B) (AID 1645876); also: nearly all actives have a fitted effect of over 70% in size; also: potency is read from the fitted curve at half-maximal effect
[5] = Primary qHTS for inhibitors of nuclear receptor binding SET domain protein 2 (NSD2) in an RCH-ACV wild type WT cells (2C) (AID 1645877); also: nearly all actives have a fitted effect of over 70% in size; also: potency is read from the fitted curve at half-maximal effect
[6] = target: Catechol O-methyltransferase (Homo sapiens) (UniProt P21964); test: Confirmatory Screen for Target Class Profiling of Small Molecule Inhibitors of Methyltransferases (AID 1745852); conditions: MTase-Glo luminescence, SAH detection, recombinant enzyme; measured here: COMT max response; stronger effect = lower value
Chain of Catechol O-methyltransferase (Homo sapiens) (P21964 whole entry, looked up): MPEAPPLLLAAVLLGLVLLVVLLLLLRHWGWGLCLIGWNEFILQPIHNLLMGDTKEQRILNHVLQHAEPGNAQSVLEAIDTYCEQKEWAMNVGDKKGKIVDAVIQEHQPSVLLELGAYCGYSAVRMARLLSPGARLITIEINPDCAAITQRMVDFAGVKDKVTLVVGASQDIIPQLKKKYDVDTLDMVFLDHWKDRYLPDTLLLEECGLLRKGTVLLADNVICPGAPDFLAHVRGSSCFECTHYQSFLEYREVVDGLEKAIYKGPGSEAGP

[7] = target: N-terminal Xaa-Pro-Lys N-methyltransferase 1 (Homo sapiens) (UniProt Q9BV86); test: Confirmatory qHTS for Inhibitors of N-terminal methyltransferase 1 (NTMT1): MTaseGlo Assay (AID 1645874); also: potency is read from the fitted curve at half-maximal effect; nearly all actives have a fitted effect of over 65% in size
Chain of N-terminal Xaa-Pro-Lys N-methyltransferase 1 (Homo sapiens) (Q9BV86 whole entry, looked up): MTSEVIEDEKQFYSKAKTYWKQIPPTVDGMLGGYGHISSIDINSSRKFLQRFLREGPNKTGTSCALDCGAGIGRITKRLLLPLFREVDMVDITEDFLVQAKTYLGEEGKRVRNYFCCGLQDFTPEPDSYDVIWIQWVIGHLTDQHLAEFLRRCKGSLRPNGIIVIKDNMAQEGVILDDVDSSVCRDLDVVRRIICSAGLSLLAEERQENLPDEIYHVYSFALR
Method in brief: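 Room-temperature NTMT1 reaction, 30 min, with 100 uM SAM and 1 uM SPKRIA substrate; enzyme 125 nM. Read-out: MTase-Glo luminescence, normalized to no-enzyme and DMSO controls.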

Row | SMILES | Potency [1] | Potency [2] | Potency [3] | Potency [4] | Potency [5] | activity change, negative = viability loss [4] | activity change, negative = cell killing [5] | activity [6] | Potency [7]
1 | c1ccc(-c2ncc(CN3CCN(c4ncccn4)CC3)[nH]2)cc1 | inactive | 952 nM (active) | 2130 nM (active) | inactive | inactive | – | – | – | –
2 | Cc1ccc(C)c(OCCn2cc(C(=O)O)c3ccccc32)c1 | inactive | inactive | 13500 nM (active) | inactive | inactive | – | – | – | –
3 | O=C(Nc1ccc(S(=O)(=O)Nc2nccs2)cc1)C(c1ccccc1)c1ccccc1 | inactive | 19000 nM (active) | 674 nM (active) | inactive | inactive | – | – | – | –
4 | NC(=O)c1cccc2cn(-c3ccc(C4CCCNC4)cc3)nc12 (stereo not drawn) | inactive | inactive | inactive | 3.25 µM (active) | 2050 nM (active) | – | – | – | –
5 | Cc1cc(C(=O)N2CCCCc3ccccc32)ccc1CNC(=O)N1CCC[C@H]1C(=O)N(C)C | inactive | inactive | inactive | inactive | inactive | – | – | – | –
6 | Cn1c2ccc(F)cc2c2c(C(=O)N3CCCC3)cn(-c3ccccc3)c(=O)c21 | inactive | inactive | 1510 nM (active) | inactive | inactive | – | – | – | –
7 | Cc1ccc(C(=O)Nc2noc3ccccc23)cc1 | inactive | 7560 nM (active) | 16900 nM (active) | inactive | inactive | – | – | – | –
8 | Nc1ccc(-c2cccc3c(=O)cc(N4CCOCC4)oc23)cc1 | inactive | inactive | 9520 nM (active) | 1.63 µM (active) | 1830 nM (active) | – | – | – | –
9 | C[C@@H]1CN(Cc2ccccc2)C[C@H]1c1nc2c(cnn2C2CCOCC2)c(=O)[nH]1 | inactive | inactive | inactive | inactive | inactive | – | – | – | –
10 | CC(C)(C)Nc1nc2cc(Cl)c(Cl)cc2nc1S(C)(=O)=O | inactive | 6010 nM (active) | 5350 nM (active) | 1.29 µM (active) | 409 nM (active) | – | – | – | –
11 | CCC(Nc1ncnc2nc[nH]c12)c1nc2cccc(F)c2c(=O)n1-c1ccccc1 (stereo not drawn) | inactive | inactive | 13500 nM (active) | 0.0728 µM (active) | 461 nM (active) | – | – | – | –
12 | CCOc1ccc(NC(=S)N2CCC(C(O)(c3ccccc3)c3ccccc3)CC2)cc1 | inactive | 2680 nM (active) | 9520 nM (active) | inactive | inactive | – | – | – | –
13 | CC(C)(C)c1cc(Br)cc([C@H](CC(=O)O)NC(=O)CNC(=O)c2cc(O)cc(NC3=NCC(O)CN3)c2)c1 (stereo partly drawn) | inactive | inactive | inactive | inactive | inactive | – | – | – | –
14 | C[C@@H]1CN(Cc2ncccn2)C[C@H]1c1nc2c(cnn2C2CCOCC2)c(=O)[nH]1 | inactive | inactive | inactive | inactive | inactive | – | – | – | –
15 | CC(C)CCC(=O)CC1c2ccccc2C(=O)N1c1ccc2ccc(Cl)nc2n1 (stereo not drawn) | inactive | inactive | 1510 nM (active) | inactive | inactive | – | – | – | –
16 | COc1cc2ncnc(N3CCC(Oc4cnc5ccccc5n4)C3)c2cc1OC (stereo not drawn) | inactive | inactive | 10700 nM (active) | 0.258 µM (active) | 145 nM (active) | – | – | – | –
17 | CN1CCN(Cc2ccc(-c3cnc4[nH]cc(-c5ccc6[nH]ccc6c5)c4c3)cc2)CC1 | inactive | 2130 nM (active) | 12000 nM (active) | 1.45 µM (active) | 1450 nM (active) | – | – | – | –
18 | CCc1cc(CN2CC(C(=O)O)C2)sc1-c1noc(-c2ccc(Oc3ccccc3)cc2)n1 | inactive | inactive | inactive | 10 µM (active) | 10000 nM (active) | – | – | – | –
19 | COc1ccc(Oc2cc(C)c(-c3csc(NC(=O)c4ccncc4)n3)c(C)c2)cc1 | inactive | 3010 nM (active) | 4770 nM (active) | 0.163 µM (active) | 916 nM (active) | – | – | – | –
20 | COc1c(Nc2ncc(Cl)c(N[C@H]3[C@@H](C(N)=O)[C@@H]4C=C[C@H]3C4)n2)ccc2c1CC[C@@H](N1CCOCC1)CC2 | inactive | 19000 nM (active) | 6010 nM (active) | 3.25 µM (active) | 3250 nM (active) | – | – | – | –
21 | O=C(NCc1ccccn1)Nc1nnc(-c2ccco2)o1 | inactive | inactive | inactive | inactive | inactive | – | – | – | –
22 | COc1ncc(Nc2ncc([C@H](C)N3CCN(S(C)(=O)=O)CC3)cc2-c2nc(C)nc(N)n2)cc1F | inactive | inactive | 12000 nM (active) | 5.8 nM (active) and 5.9 nM (active) | 57.8 nM (active) and 8.3 nM (active) | – | – | – | –
23 | CC(C)S(=O)(=O)N[C@H]1CCOC[C@@H]1c1ccc(-c2ccc(C#N)s2)cc1 | inactive | 10700 nM (active) | 213 nM (active) | inactive | inactive | – | – | – | –

Row | SMILES | Potency [1] | Potency [2] | Potency [3] | Potency [4] | Potency [5] | activity change, negative = viability loss [4] | activity change, negative = cell killing [5] | activity [6] | Potency [7]
24 | O=C(CCCCN1CCOCC1)Nc1ccc(-c2cccnc2)cc1 | inactive | 6010 nM (active) | inactive | inactive | inactive | – | – | – | –
25 | CC(NC(=O)C(O)C(C)C)C(=O)NC1C(=O)N(C)CCc2ccccc21 (stereo not drawn) | inactive | inactive | inactive | inactive | inactive | – | – | – | –
26 | O=[N+]([O-])c1cccc2[nH]c(CNc3nc(N4CCOCC4)nc4c3ncn4-c3ccsc3)nc12 | inactive | inactive | 952 nM (active) | 0.0649 µM (active) | 64.9 nM (active) | – | – | – | –
27 | Cc1nc2sc(C(=O)NCc3ccncc3)c(N)c2c(C)c1Cl | inactive | 2390 nM (active) | inactive | inactive | inactive | – | – | – | –
28 | O=C(O)c1ccccc1NC(=O)N1CCC(c2ccccc2C(F)(F)F)CC1 | inactive | inactive | 849 nM (active) | inactive | inactive | – | – | – | –
29 | Cc1ccccc1-n1c([C@H](C)Nc2nc(N)nc3nc[nH]c23)nc2cccc(C)c2c1=O | inactive | 16900 nM (active) | 1340 nM (active) | 0.0649 µM (active) | 411 nM (active) | – | – | – | –
30 | CCN(Cc1cccnc1)C(=O)CN(c1ccc(OC)nc1)S(=O)(=O)c1ccccc1C | inactive | inactive | 19000 nM (active) | inactive | inactive | – | – | – | –
31 | COc1ccc(-c2cnc(-c3cccc4c3-c3ccccc3C4=O)o2)cc1 | inactive | inactive | 657 nM (active) | 0.0893 µM (active) | 89.3 nM (active) | – | – | – | –
32 | O=C(Cc1ccc(-c2ccccc2)cc1)NC1CCC1 | inactive | inactive | 6740 nM (active) | inactive | inactive | – | – | – | –
33 | CC(C)C(CO)Nc1nc(Nc2cc(N)cc(Cl)c2)c2ncn(C(C)C)c2n1 (stereo not drawn) | inactive | 23900 nM (active) | 536 nM (active) | 6.49 µM (active) | 6490 nM (active) | – | – | – | –
34 | CC(C)(C#N)c1ccc(N2C(=O)OCc3cnc4ccc(-c5cnc6ccccc6c5)cc4c32)cc1 | inactive | inactive | 2680 nM (active) | 0.728 µM (active) | 817 nM (active) | – | – | – | –
35 | CNC(=O)c1ccccc1Nc1nc(Nc2ccc3c(c2OC)CCCC(N2CCN(CCO)CC2)C3)ncc1Cl (stereo not drawn) | inactive | 15100 nM (active) | inactive | 6.49 µM (active) | 7280 nM (active) | – | – | – | –
36 | Cc1onc(C(=O)N2CCN(C(c3ccc(Cl)cc3)c3ccc(Cl)cc3)CC2)c1[N+](=O)[O-] | inactive | inactive | 5350 nM (active) | 0.23 µM (active) | 145 nM (active) | – | – | – | –
37 | Cn1cc(-c2ccc3nnc(Sc4ccc5nn(C)cc5c4)n3n2)cn1 | inactive | inactive | 4770 nM (active) | inactive | inactive | – | – | – | –
38 | CC1CCN(C(=O)CC#N)CC1N(C)c1ncnc2[nH]ccc12 (stereo not drawn) | inactive | inactive | 23900 nM (active) | inactive | inactive | – | – | – | –
39 | CN(C)C(=O)NC1CCC(CCN2CCN(c3cccc(Cl)c3Cl)CC2)CC1 (stereo not drawn) | inactive | 12000 nM (active) | – | – | – | 3.61% [at 9.23 µM] (inactive) | 2.1% [at 9.23 µM] (inactive) | – | –
40 | NC(=O)c1cnc(NCCc2ccc(O)c(Cl)c2)nc1NCc1ccccc1 | inactive | 15100 nM (active) | 6740 nM (active) | 1.29 µM (active) | 1150 nM (active) | – | – | -29% | –
41 | CC(C)c1cccc2c(-c3ccccc3)cc(-c3ccc(-c4ccc(C(=O)O)cc4)[nH]3)nc12 | inactive | inactive | 7560 nM (active) | – | – | – | – | -3.32% | –
42 | CCCNc1ccc2ncc(-c3ccc4[nH]ncc4c3)n2n1 | inactive | inactive | – | 0.258 µM (active) | 91.6 nM (active) | – | – | -53.8% | 8910 nM (active)
43 | CCOC(=O)Nc1cc(-c2ccc(C)c(NS(C)(=O)=O)c2)nn2c(C)nnc12 | inactive | inactive | – | 0.728 µM (active) | 515 nM (active) | – | – | – | –
44 | N#Cc1cnc2cnc(NCc3cccnc3)cc2c1Nc1ccc(F)c(Cl)c1 | inactive | 756 nM (active) | 1200 nM (active) | – | – | – | – | -10.6% | –
45 | O=C(c1ccccc1)c1ccc2nc(NC(=O)c3csc(C4CCN(c5ncnc6ccsc56)CC4)n3)[nH]c2c1 | inactive | inactive | 9520 nM (active) | 3.25 µM (active) | 4590 nM (active) | – | – | -7.12% | –
46 | COc1cccc(Nc2ncnn3ccc(CN4CC[C@@H](N)[C@H](O)C4)c23)c1 | inactive | 9520 nM (active) | – | 4.68 µM (active) | 4680 nM (active) | – | – | – | –
